Compound activity (PubChem BioAssay)
The list is not random: actives were taken first. Their share in the collection is about 21%.
Pf growth 96h: P. falciparum growth inhibition at 96 hours; P. falciparum luciferase reporter growth, 96 h; AID 504834; 6.9% of 320,000 active; Potency, µM (doses to about 28.7 µM), for the others: at the highest dose activity change, negative = inhibition, most hits filed as inhibitors; further: potency means the concentration at half of the fitted maximal effect; on the % scale 0 is the no-effect control and ±100 the full control effect
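Delayed-death screen, second-generation endpoint: infected erythrocytes, 2% hematocrit, 0.05% parasitemia final; 96 hours at 37 C, 5% CO2; luciferase detection reagent; luminescence decrease equals reduced growth.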
Shiga toxin inh: Shiga toxin inhibition; Vero cells, Shiga toxin protein synthesis inhibition reporter; AID 2315; 9.2% of 290,000 active; inhibition, % at 38.7 µM; in the data active means inhibition mostly above about 28%, no sharp cut-off; inactive means mostly below about 43%; further: 0% is about no effect
NS1 function inh: influenza NS1 inhibition. Potency, µM (top dose mostly 46.1 µM), inactives show top-dose activity, positive = more growth. 0.4% of 270,000 active; calls by dose curve; further: potency means the concentration at half of the fitted maximal effect; actives are rising curves; nearly all actives have a fitted effect of over 50% in size
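Growth recovery, yeast-based: influenza A NS1 expressed in S. cerevisiae causes slow growth, and suppressors are detected by OD600. The parent strain without NS1 is used as positive control.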
Pf growth 48h: P. falciparum growth inhibition at 48 hours (one generation). Potency, µM (top dose mostly 28.7 µM), inactives show top-dose activity change, negative = inhibition, usual class: inhibitors. P. falciparum luciferase growth in erythrocytes, 48 h. 5.9% of 310,000 active; further: potency means the concentration at half of the fitted maximal effect; on the % scale 0 is the no-effect control and ±100 the full control effect
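Parasite viability was followed by luminescence of a genomically integrated firefly luciferase. Cultures held 0.1% parasitemia at 2% hematocrit (final), incubated under 5% CO2 at 37 C.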
FBPA Giardia inh: Giardia lamblia aldolase inhibition. A8B2U2. Potency, µM (series often up to 59.6 µM), without a hit: at the top dose activity, negative = inhibition, most hits filed as inhibitors. 0.71% of 290,000 active. purified Giardia FBPA. AID 2451; further: potency means the concentration at half of the fitted maximal effect; on the % scale 0 is the no-effect control and ±100 the full control effect; nearly all actives have a fitted effect of over 55% in size
Target sequence (A8B2U2 whole entry, looked up): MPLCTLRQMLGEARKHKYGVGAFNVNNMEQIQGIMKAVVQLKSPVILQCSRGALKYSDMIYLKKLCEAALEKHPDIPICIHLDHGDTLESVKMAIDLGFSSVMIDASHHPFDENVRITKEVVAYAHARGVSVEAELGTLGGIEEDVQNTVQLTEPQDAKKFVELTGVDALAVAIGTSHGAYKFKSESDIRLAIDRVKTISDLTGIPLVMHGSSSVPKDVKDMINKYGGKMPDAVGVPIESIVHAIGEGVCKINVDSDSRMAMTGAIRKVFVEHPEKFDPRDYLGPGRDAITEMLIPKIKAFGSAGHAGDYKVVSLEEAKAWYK
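40 nM FBPA preincubated 10 min at RT with compound (up to 57.5 uM final), then substrate plus GAPDH/TPI/NAD/arsenate coupling and diaphorase/resazurin added. Fluorescence read after 20 min at RT, 525/598 nm.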
Cycloheximide cs: counter-screen hit for Shiga toxin inhibitors, cycloheximide | 12% of 300,000 active | max response, % | cell reporter, cycloheximide protein synthesis inhibition counterscreen | AID 2314; in the data active means max response mostly above about 13%, no sharp cut-off; inactive means mostly below about 14%; further: read at 38.3 µM for the half of the compounds with a filed dose; 0% is about no effect
Active calls of the source: *; ? = inconclusive; . = not tested or not shown; + = active, no number; [ ] = dose if it differs, or a comment. Unless noted, the call rests on the fitted dose curve; in most records, active means well fitted curve in the direction sought with a large enough effect; inconclusive means small, poorly fitted or top-dose-only effect, or another doubt; inactive means no such curve, though single readings can be large; an effect the other way counts as inactive or inconclusive.

SMILES	Pf growth 96h	Shiga toxin inh	NS1 function inh	Pf growth 48h	FBPA Giardia inh	Cycloheximide cs
O=C(OCc1c(F)cccc1Cl)c1cnc2ccccc2n1	33%	16	-6%	24%	-2%	-2
COc1ccc(S(=O)(=O)N2CCC(C(=O)N3CCN(c4ccccc4OC)CC3)CC2)cc1	-5%	-9	-11%	13µM*	2%	-2
COc1ccc(-c2nnc3n2N=C(c2ccc(OC)c(OC)c2)CS3)c(OC)c1	.	15	.	.	6%	0
CCCc1cc(=O)n(-c2nc3ccccc3s2)[nH]1	6%	4	2%	-3%	-3%	11
Cc1cccc(OCC(=O)NCCNC(=O)c2ccco2)c1	-21%	-5	-8%	6%	12%	-5
CCOC(=O)C1CCCN(CC(=O)Nc2c(F)c(F)c(F)c(F)c2F)C1 (stereo not given)	?	-8	-15%	0%	4%	-5
O=C(CSc1ccccn1)Nc1ccc2c(c1)oc1ccccc12	-2%	57*	-14%	33%	5%	42*
O=C(O)Cn1cnc2ccccc2c1=O	-20%	-17	-6%	.	9%	-7
CCOC(=O)C(=CNc1nc2ccc(C(=O)OCC)cc2s1)C(=O)OCC	25%	3	4%	6%	6%	1
Cc1ccc(NC(=O)c2sccc2-n2cccc2)c(Cl)c1	176%	22	.	19%	-1%	31*
CC(C)Oc1cccc(C(=O)C2CCCN(C(=O)CCc3cnn(C)c3)C2)c1 (stereo not given)	?	66*	-7%	69%	13%	52*
CCOCCCn1c(C)nc2c(c1=O)c1nc3ccccc3nc1n2-c1ccc2c(c1)OCCO2	?	-25	3%	5.2µM*	-4%	-3
Cc1cc(-c2ccc(Cl)cc2)n2nc(N)nc2n1	.	19	1%	7%	-3%	12
CC1(C)CCc2cc(-c3ccnc(=S)[nH]3)ccc2O1	-70%	53*	3%	-28%	15%	42*
CC(=O)Nc1ccc(NC(=O)C(C)Sc2n[nH]c(-c3cccs3)n2)cc1 (stereo not given)	-22%	.	.	?	.	.
Cn1nnnc1SCc1nc2scc(-c3ccccc3)c2c(=O)[nH]1	11%	10	4%	-9%	-8%	1
Cc1ccc(CSc2nnc(-c3cccnc3)o2)cc1	13%	-1	-53%	.	5%	12
COc1ccc(S(=O)(=O)N(C)c2ccc(C(=O)N3CCOCC3)cc2)cc1OC	-4%	3	-5%	3%	0%	7
O=C(Nc1cccs1)Nc1ccccc1Cl	?	78*	-95%	.	-10%	75*
CCCNC[C@H](O)COc1ccccc1C(=O)CCc1ccccc1	.	.	-17%	.	-2%	.
Cc1cc(C)c(C(CC(=O)c2cccs2)C(C#N)C#N)c(C)c1 (stereo not given)	46%	84*	-20%	80%	-11%	61*
CC(=O)Nc1ccc(C(=O)Nc2ccncc2)cc1	0%	-7	-14%	3%	13%	0
COc1cccc(NC(=O)COc2ccc(C)cc2)c1	?	63*	-1%	187%	2%	37*
CC1CC(C)(C)NC(=S)N1CCCC(=O)Nc1ccc2c(c1)OCCO2 (stereo not given)	?	116*	12%	111%	?	42*
CCNC(=O)NCc1cccc(Cl)c1	-16%	.	.	-1%	.	.
SMILES	Pf growth 96h	Shiga toxin inh	NS1 function inh	Pf growth 48h	FBPA Giardia inh	Cycloheximide cs
CCc1cccc(NC(=O)CSc2nc3ccccc3nc2N2CCCCC2)c1	.	14	.	.	.	17
COc1ccc(CNCCc2ccc(Cl)cc2)cc1OCc1ccccc1	-11%	-12	.	2%	?	-6
Cc1sc(NC(=O)C2CCCCC2C(=O)O)c(C(N)=O)c1-c1ccccc1 (stereo not given)	195%	40*	26%	45%	16%	38*
O=c1cc(-c2cccc(F)c2)[nH]c2ccccc12	?	-22	-5%	?	-10%[136 µM]	5
Cc1cc(C)n2cc(CSc3nc4cc(Cl)ccc4o3)nc2n1	.	-24	-42%	20%	-8%	-4
Nc1nc(N)c2cc(Sc3ccc4ccccc4c3)ccc2n1	?	-7	-4%	0.0074µM*	1%	1
Nc1nc(NCC2CCCO2)nc(Nc2ccc(Cl)cc2)c1[N+](=O)[O-] (stereo not given)	?	17	1%	?	0%	-4
CC1=C(C(=O)NC2CCCCC2C)C2(CCC(C)CC2)OC1=O (stereo not given)	-5%	3	?	9.3µM*	4%	-5
